High-throughput results (PubChem)
KDM5B inh – KDM5B demethylase inhibition; Q9UGL1; Potency, µM (series often up to 57.7 µM), actives largely listed as inhibitors; AID 1347165; KDM5B demethylase, FDH-coupled NADH fluorescence (FDH is formaldehyde dehydrogenase); 220,000 tested, 2.6% active; active means well fitted inhibition curve with a large enough effect; inconclusive means small, poorly fitted or top-dose-only effect; inactive means no such curve, though single readings can be large or run the other way; further: nearly all actives have a fitted effect of over 70% in size
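Measured: NADH fluorescence change, 30 min, RT. System: KDM5BΔAP 200 nM final, H3K4me3 peptide, α-KG, Fe(II), ascorbate, NAD⁺ plus FDH, pH 7.5 HEPES. Compounds: titrated, 10 min pre-incubation with enzyme.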
IP6K1 inhibitor – IP6K1 kinase inhibition; IP6K1 kinase, ADP-Glo luminescence, 2 h; active compounds read low; activity change, % (series mostly up to about 58 µM); Q92551; 140,000 tested, 0.81% active; in the data active means activity change below about -25%
Target sequence (Q92551 whole entry, looked up): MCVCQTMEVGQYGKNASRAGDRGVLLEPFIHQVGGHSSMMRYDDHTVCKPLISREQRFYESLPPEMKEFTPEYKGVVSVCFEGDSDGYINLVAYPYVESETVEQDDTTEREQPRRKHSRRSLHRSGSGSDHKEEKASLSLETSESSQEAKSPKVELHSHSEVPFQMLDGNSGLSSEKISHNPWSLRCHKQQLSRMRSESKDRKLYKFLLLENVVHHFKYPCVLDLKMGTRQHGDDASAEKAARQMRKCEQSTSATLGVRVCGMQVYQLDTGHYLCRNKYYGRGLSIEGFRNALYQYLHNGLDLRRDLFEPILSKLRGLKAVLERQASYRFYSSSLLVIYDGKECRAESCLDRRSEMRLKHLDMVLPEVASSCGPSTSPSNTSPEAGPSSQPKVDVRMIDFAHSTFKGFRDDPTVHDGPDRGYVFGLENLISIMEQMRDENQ
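ADP-Glo luminescence measures ADP made by human IP6K1 during a 2 h RT reaction with ATP/IP6 (mix at 1.3 mM/130 uM); top library doses 57.5 and 19.1 uM final.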
Large screens that a line does not name were inactive. Most compounds without a hit are left out; they make up all but 2.8% or so of the library.

CN1CCC(Cn2ccc3c(N4CCOCC4)nc(-c4ccc5cn[nH]c5c4)cc32)CC1	KDM5B inh 35µM
NC(Cc1ccccc1)C(=O)N1CCN(c2ccccn2)CC1 (stereo not drawn)	KDM5B inh 22µM
O=C(Nc1cccc(F)c1)C1(CCO)CCN(c2ncccn2)C1 (stereo not drawn)	KDM5B inh 28.2µM
Cc1cccc(OCC(=O)N[C@@H]2CN(c3ncccn3)C[C@H]2CN(C)C)c1	KDM5B inh 22.4µM
O=C(NCC1(COc2cnccn2)C[C@@H](O)[C@@H](O)C1)c1nc2ccccc2[nH]1 (stereo partly drawn)	KDM5B inh 28.2µM
O=C(Cc1ccc(Cl)cc1)N1CCCN(c2cc(-c3ccccc3)[nH]n2)CC1	KDM5B inh inconclusive
CN1CCN(C(=O)c2ccc(-c3ccc(N4CCCCC4)nc3)cc2)CC1	KDM5B inh inconclusive
COc1ccc([C@@H](NC(=O)c2ccc3cccc(F)c3n2)C2CC(O)C2)cn1 (stereo partly drawn)	KDM5B inh 22µM
Cc1ccc(NC(=O)N2CCC(CCNC(=O)c3n[nH]c4ccccc34)CC2)cc1F	none
CN(C)C[C@@H]1CN(c2ccncn2)C[C@H]1NC(=O)COc1ccccc1	none
Cc1cccc(C(=O)Nc2cccc(-c3ccc(N4CCN(C)CC4)nn3)c2)c1	none
Cc1ccc(C2CC(=O)n3nc(-c4ccc(Cl)cc4)nc3S2)cc1 (stereo not drawn)	none
Cc1ccc(CN(C)C(=O)CCc2ccc(C#N)cc2)o1	none (no result: IP6K1 inhibitor)
COc1ccc(F)cc1-c1cccc(C(=O)NCCNC(=O)c2ccc(Cl)cc2)c1	none (no result: KDM5B inh)
COc1cccc(CNC(=O)CNC(=O)c2cccc(-c3ccc(SC)cc3)c2)c1	none (no result: KDM5B inh)
c1ccc(CCCNc2ncncc2-c2nc(-c3ccccc3)no2)cc1	KDM5B inh 28.2µM
Cc1ccc(C(CC(=O)N2CCCCC2)c2cn(C)c3ccccc23)cc1 (stereo not drawn)	KDM5B inh inconclusive
COc1ncccc1-c1cnc2[nH]cc(CC(=O)N3CCOCC3)c2c1	KDM5B inh 35µM
Cn1c(C(=O)N2CCN(c3ccccn3)CC2)nc2nc(-c3ccccc3)c(Cl)cc21	KDM5B inh 35.5µM
COc1ccc(CNC(=O)c2cc3n(n2)CC(c2ccc4c(c2)OCO4)OC3)cc1 (stereo not drawn)	KDM5B inh inconclusive
CC(C)CNC(=O)c1cc2cn(C3CC3)cc2s1	KDM5B inh inconclusive
CC(C)c1nc2c(c(-c3ccc(O)cc3)n1)CN(Cc1ccc(C(F)(F)F)cc1)CC2	none
Cc1cnc(-c2ccncc2)n1C1CCN(C(=O)CCCc2ccccc2)C1 (stereo not drawn)	none (no result: KDM5B inh)
CN1CC(=O)N(C2CCNC2)Cc2c1ncnc2N(C)Cc1ccc(F)cc1 (stereo not drawn)	none
CN(C)c1cccc(C(=O)N2CCN(c3cc(-c4ccc(Cl)cc4)[nH]n3)CC2)c1	KDM5B inh 31.6µM
CCOCC1(C)COc2ccc(C(=O)NCCc3ccccc3)cc2N1 (stereo not drawn)	KDM5B inh 40µM
O=S1(=O)c2cccnc2OC(COc2ccccc2)CN1Cc1cccs1 (stereo not drawn)	none (no result: KDM5B inh)
CC(C)N(CC(=O)NC(N)=O)Cc1ccccc1	none (no result: IP6K1 inhibitor)
O=C(NC1CCCCC1)c1cc2sc3ccccc3c2s1	none (no result: IP6K1 inhibitor)
O=C(NCCCc1ccccc1)c1cn2cc(-c3ccc(F)cc3)sc2n1	none (no result: KDM5B inh)
CC(C)NC(=O)C1CC1	none (no result: IP6K1 inhibitor)
COc1ccc(-c2cc(C(=O)N3CCOCC3)c3cnn(C)c3n2)cc1	none (no result: KDM5B inh)
COc1ccc(-c2cccc(C(=O)NCc3ccccc3C(F)(F)F)c2)nn1	none (no result: KDM5B inh)
CN1CCC(Cn2ccc3c(N4CCOCC4)nc(-c4cccc5[nH]ccc45)cc32)CC1	KDM5B inh 7.9µM
CCC(C)NC(=O)C1CCN(C(=O)c2ccc(-c3ccccc3OC)cc2)CC1 (stereo not drawn)	none (no result: KDM5B inh)
O=C(O)c1cccc(-c2cccc(F)c2)c1	none (no result: IP6K1 inhibitor)
CCCN(C)c1nccnc1OC1CCN(C(=O)c2ccncc2)C1 (stereo not drawn)	none
CCN(CC)c1cc(CCC(=O)NCCCN2CCN(C)CC2)ccn1	KDM5B inh 25µM
CCC(C)NC(=O)c1c(C)nc2cnccn12 (stereo not drawn)	none (no result: KDM5B inh)
COc1ccc(C(=O)NC(C)C(=O)N2CCN(c3ccccn3)CC2)cc1F (stereo not drawn)	KDM5B inh inconclusive
Cn1nc(C(=O)Nc2nc(-c3ccc[nH]3)cs2)c2ccccc2c1=O	none (no result: IP6K1 inhibitor)
CO/N=C(\C(=O)O)c1cn2ccsc2n1	none (no result: IP6K1 inhibitor)
CN1CCCC1CCNc1nccc(-c2cnn(-c3ccc(F)cc3)c2)n1 (stereo not drawn)	KDM5B inh 28µM
COc1ccccc1NC(=O)/C(C#N)=C/c1coc2ccc(Cl)cc2c1=O	none (no result: IP6K1 inhibitor)
COc1ccc(-c2cc(C(=O)N3CCN(Cc4ccccc4)CC3)c3cnn(C)c3n2)cc1	none (no result: KDM5B inh)
CCc1cc(C(=O)N2C[C@@H](C(=O)O)[C@H](c3cccc(OC)c3)C2)cs1	none
COc1cccc(N2C(=O)C(CC(=O)Nc3ccccc3)N(CCc3sccc3C)C2=O)c1 (stereo not drawn)	none
